Reference: ChEMBL document CHEMBL2218924, “A broad activity screen in support of a chemogenomic map for kinase signalling research and drug discovery” (Biochem J, 2013)

What was measured:
[1] = biological target: T1, Serine/threonine-protein kinase 3 (Homo sapiens) (UniProt Q13188); settings: at 1 µM
T1 sequence (whole entry): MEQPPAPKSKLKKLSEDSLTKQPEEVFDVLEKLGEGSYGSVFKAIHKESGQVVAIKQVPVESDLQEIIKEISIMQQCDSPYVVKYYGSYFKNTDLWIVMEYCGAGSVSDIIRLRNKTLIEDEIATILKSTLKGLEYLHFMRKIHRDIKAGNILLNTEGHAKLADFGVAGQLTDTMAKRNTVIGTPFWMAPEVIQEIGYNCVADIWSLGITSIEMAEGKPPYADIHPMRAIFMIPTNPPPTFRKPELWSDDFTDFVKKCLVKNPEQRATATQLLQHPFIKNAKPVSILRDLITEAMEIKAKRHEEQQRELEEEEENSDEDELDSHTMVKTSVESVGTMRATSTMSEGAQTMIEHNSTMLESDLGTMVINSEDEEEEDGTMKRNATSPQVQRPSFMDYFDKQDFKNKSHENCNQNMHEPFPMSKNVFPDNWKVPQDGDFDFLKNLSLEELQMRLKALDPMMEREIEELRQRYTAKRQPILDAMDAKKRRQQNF

[2] = biological target: T1, Serine/threonine-protein kinase 3 (Homo sapiens); settings: at 10 µM
[3] = biological target: Serine/threonine-protein kinase 24 (Homo sapiens) (UniProt Q9Y6E0); settings: at 1 µM
[4] = biological target: Serine/threonine-protein kinase 24 (Homo sapiens) (UniProt Q9Y6E0); settings: at 10 µM
[5] = biological target: MAP kinase-interacting serine/threonine-protein kinase 2 (Homo sapiens) (UniProt Q9HBH9); settings: at 1 µM
[6] = biological target: MAP kinase-interacting serine/threonine-protein kinase 2 (Homo sapiens) (UniProt Q9HBH9); settings: at 10 µM
[7] = biological target: T2, Muscle, skeletal receptor tyrosine-protein kinase (Homo sapiens) (UniProt O15146); settings: at 1 µM
T2 sequence (whole entry): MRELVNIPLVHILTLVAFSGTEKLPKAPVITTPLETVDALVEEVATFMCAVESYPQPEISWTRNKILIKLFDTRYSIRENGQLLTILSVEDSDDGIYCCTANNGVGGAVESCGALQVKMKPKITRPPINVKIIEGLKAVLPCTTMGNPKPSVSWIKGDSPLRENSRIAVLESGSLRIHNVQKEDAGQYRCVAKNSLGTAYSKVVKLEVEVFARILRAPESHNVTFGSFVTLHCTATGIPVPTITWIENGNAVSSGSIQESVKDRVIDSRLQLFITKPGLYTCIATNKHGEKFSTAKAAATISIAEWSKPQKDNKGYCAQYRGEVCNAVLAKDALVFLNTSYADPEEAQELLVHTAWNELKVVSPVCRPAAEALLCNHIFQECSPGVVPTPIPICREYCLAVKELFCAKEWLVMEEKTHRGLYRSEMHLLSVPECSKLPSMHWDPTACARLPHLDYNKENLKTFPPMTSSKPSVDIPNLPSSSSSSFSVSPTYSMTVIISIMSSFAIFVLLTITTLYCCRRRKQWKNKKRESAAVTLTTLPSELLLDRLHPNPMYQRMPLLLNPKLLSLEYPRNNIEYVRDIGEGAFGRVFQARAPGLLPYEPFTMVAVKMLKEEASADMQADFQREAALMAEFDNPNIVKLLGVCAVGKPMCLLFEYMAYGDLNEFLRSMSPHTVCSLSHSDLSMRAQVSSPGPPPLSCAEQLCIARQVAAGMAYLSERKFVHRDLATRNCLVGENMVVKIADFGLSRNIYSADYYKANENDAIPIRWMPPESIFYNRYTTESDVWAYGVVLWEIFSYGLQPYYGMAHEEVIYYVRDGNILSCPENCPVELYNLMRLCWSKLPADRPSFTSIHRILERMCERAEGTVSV

[8] = biological target: T2, Muscle, skeletal receptor tyrosine-protein kinase (Homo sapiens); settings: at 10 µM
[9] = biological target: T3, Serine/threonine-protein kinase Nek11 (Homo sapiens) (UniProt Q8NG66); settings: at 10 µM
T3 sequence (whole entry): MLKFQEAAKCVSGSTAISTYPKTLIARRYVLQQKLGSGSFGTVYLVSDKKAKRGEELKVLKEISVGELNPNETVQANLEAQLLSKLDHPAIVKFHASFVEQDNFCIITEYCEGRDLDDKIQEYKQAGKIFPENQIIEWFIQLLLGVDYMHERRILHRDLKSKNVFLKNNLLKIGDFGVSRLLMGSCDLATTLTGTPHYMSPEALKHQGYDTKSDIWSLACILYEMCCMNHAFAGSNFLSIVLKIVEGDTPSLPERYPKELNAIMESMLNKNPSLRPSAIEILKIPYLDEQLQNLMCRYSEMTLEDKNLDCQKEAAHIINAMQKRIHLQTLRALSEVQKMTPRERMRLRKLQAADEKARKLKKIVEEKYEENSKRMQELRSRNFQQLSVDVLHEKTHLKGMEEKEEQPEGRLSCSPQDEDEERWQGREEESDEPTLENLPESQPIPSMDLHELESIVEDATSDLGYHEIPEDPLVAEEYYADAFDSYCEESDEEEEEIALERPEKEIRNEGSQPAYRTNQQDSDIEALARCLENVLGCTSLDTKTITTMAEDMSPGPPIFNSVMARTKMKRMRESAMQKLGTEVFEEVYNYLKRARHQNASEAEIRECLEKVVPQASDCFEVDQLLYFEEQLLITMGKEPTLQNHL

[10] = biological target: T4, Serine/threonine-protein kinase Nek3 (Homo sapiens) (UniProt P51956); settings: at 1 µM
T4 sequence (whole entry): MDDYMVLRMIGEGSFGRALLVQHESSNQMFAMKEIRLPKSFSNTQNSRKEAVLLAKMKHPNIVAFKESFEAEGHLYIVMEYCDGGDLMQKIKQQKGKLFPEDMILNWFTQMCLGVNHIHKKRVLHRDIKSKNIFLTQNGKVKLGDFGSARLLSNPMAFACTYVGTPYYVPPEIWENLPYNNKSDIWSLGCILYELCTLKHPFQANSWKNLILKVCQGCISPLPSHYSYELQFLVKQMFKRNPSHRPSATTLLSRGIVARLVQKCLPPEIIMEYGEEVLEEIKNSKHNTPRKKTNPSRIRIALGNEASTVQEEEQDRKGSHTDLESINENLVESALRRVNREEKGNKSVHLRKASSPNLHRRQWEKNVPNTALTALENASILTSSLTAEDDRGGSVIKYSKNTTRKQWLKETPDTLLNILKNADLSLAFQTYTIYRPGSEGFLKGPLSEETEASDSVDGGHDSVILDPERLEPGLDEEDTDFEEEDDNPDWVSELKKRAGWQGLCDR

[11] = biological target: T4, Serine/threonine-protein kinase Nek3 (Homo sapiens); settings: at 10 µM
[12] = biological target: T5, Tyrosine-protein kinase Mer (Homo sapiens) (UniProt Q12866); settings: at 1 µM
T5 sequence (whole entry): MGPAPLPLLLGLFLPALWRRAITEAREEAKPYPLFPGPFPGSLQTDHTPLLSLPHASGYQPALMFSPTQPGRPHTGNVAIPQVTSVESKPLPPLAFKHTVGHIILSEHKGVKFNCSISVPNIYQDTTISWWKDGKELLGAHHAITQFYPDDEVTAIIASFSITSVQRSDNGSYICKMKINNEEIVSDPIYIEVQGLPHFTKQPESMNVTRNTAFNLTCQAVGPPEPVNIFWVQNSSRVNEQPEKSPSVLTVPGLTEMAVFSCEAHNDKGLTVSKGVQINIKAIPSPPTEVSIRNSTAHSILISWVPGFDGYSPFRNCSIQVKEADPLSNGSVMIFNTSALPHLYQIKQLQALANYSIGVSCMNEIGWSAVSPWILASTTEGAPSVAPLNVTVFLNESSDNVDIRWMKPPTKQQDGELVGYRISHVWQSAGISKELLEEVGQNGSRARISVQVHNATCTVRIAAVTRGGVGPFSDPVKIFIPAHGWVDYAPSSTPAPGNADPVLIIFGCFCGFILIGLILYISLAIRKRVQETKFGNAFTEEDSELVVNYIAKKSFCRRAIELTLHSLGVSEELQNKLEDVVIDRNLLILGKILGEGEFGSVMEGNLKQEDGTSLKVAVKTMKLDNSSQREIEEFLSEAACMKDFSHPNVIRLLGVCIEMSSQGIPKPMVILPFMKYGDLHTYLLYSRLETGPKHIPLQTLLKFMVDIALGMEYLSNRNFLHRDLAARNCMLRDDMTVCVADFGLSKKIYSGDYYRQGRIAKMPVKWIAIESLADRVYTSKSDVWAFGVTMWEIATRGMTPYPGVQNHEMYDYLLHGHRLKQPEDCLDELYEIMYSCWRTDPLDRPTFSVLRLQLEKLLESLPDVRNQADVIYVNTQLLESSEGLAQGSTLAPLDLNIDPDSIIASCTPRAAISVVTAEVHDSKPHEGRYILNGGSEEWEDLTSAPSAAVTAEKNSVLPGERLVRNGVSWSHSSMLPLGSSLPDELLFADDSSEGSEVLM

[13] = biological target: T5, Tyrosine-protein kinase Mer (Homo sapiens); settings: at 10 µM
[14] = biological target: Hepatocyte growth factor receptor (Homo sapiens) (UniProt P08581); settings: at 1 µM
[15] = biological target: Hepatocyte growth factor receptor (Homo sapiens) (UniProt P08581); settings: at 10 µM
[16] = biological target: T3, Serine/threonine-protein kinase Nek11 (Homo sapiens); settings: at 1 µM
[17] = biological target: T6, Serine/threonine-protein kinase Nek2 (Homo sapiens) (UniProt P51955); settings: at 1 µM
T6 sequence (whole entry): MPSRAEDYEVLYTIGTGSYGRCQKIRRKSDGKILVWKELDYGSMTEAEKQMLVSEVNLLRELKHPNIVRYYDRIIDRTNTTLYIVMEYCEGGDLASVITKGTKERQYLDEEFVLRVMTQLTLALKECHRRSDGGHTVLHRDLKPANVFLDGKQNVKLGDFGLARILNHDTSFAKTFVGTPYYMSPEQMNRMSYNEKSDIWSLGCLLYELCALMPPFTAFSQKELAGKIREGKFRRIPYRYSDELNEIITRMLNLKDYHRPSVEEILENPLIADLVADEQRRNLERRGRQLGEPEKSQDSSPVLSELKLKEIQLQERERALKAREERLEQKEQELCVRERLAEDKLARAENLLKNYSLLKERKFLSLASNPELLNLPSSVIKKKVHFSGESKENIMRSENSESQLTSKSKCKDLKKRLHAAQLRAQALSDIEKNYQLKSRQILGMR

[18] = biological target: T6, Serine/threonine-protein kinase Nek2 (Homo sapiens); settings: at 10 µM
[19] = biological target: Serine/threonine-protein kinase tousled-like 2 (Homo sapiens) (UniProt Q86UE8); settings: at 1 µM
[20] = biological target: Serine/threonine-protein kinase tousled-like 2 (Homo sapiens) (UniProt Q86UE8); settings: at 10 µM

Chain of MAP kinase-interacting serine/threonine-protein kinase 2 (Homo sapiens) (Q9HBH9 whole entry, looked up): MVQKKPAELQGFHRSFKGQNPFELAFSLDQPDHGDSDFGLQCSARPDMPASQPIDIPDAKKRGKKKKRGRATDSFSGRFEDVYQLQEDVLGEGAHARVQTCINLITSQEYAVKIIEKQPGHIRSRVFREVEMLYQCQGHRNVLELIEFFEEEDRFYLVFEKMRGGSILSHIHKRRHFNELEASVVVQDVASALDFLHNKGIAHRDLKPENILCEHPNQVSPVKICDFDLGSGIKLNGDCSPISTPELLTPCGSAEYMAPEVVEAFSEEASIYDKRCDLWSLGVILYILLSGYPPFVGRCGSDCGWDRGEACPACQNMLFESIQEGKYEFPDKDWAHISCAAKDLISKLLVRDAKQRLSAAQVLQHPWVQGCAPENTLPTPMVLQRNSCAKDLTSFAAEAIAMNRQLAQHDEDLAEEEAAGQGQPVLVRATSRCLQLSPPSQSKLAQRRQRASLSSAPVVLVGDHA
Chain of Serine/threonine-protein kinase tousled-like 2 (Homo sapiens) (Q86UE8 whole entry, looked up): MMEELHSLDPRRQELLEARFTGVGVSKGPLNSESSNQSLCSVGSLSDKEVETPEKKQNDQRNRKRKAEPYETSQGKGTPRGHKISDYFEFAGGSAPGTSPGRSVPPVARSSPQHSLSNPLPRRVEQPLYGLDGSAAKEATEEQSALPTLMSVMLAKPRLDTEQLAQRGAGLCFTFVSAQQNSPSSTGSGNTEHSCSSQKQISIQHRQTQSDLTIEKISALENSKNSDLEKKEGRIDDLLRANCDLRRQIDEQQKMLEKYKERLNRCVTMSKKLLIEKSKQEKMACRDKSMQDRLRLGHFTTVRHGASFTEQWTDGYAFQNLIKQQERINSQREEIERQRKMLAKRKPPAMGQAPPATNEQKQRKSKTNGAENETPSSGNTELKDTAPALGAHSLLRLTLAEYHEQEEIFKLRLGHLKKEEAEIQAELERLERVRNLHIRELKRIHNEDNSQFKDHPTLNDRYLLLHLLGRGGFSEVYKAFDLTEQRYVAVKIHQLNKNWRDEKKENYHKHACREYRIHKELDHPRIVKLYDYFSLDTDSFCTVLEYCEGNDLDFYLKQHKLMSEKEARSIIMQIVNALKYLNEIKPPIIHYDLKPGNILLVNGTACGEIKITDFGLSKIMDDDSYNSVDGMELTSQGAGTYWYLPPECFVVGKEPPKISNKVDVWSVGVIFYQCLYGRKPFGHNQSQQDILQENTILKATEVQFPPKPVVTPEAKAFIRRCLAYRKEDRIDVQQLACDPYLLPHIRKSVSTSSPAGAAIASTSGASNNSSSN
Chain of Hepatocyte growth factor receptor (Homo sapiens) (P08581 whole entry): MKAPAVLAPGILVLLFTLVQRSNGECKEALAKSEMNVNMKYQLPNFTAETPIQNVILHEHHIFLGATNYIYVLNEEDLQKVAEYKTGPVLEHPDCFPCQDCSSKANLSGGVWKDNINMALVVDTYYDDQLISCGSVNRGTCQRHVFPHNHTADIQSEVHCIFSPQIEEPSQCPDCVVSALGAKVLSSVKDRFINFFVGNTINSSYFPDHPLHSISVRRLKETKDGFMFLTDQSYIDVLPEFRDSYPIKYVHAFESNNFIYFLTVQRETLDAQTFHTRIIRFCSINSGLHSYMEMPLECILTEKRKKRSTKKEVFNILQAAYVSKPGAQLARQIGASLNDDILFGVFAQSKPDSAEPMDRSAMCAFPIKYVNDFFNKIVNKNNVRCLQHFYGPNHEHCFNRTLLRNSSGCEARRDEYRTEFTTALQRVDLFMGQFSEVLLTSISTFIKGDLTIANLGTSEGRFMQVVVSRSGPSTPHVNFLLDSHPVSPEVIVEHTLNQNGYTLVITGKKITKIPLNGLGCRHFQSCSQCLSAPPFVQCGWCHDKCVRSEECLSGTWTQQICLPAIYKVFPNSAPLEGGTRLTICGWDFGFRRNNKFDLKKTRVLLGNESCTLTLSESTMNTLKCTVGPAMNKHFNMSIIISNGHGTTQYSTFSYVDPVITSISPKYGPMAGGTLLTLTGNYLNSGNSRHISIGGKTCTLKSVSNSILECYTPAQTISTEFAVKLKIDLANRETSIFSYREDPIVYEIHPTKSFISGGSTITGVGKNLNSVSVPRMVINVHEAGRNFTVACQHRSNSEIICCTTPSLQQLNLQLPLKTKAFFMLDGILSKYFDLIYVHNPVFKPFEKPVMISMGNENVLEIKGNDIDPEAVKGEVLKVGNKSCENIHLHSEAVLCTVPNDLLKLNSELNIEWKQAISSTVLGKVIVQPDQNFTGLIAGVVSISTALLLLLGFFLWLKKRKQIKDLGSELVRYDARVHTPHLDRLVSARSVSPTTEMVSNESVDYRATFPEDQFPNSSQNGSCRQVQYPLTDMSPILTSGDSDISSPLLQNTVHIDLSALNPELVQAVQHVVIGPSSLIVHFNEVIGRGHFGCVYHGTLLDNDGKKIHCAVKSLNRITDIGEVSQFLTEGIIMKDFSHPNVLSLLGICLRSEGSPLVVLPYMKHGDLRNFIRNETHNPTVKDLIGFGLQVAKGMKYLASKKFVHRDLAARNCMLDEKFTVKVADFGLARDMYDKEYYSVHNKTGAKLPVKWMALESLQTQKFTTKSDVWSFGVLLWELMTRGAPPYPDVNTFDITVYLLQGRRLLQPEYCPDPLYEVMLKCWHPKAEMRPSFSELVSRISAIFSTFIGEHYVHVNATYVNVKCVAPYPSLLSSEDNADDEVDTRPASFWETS
Chain of Serine/threonine-protein kinase 24 (Homo sapiens) (Q9Y6E0 whole entry, looked up): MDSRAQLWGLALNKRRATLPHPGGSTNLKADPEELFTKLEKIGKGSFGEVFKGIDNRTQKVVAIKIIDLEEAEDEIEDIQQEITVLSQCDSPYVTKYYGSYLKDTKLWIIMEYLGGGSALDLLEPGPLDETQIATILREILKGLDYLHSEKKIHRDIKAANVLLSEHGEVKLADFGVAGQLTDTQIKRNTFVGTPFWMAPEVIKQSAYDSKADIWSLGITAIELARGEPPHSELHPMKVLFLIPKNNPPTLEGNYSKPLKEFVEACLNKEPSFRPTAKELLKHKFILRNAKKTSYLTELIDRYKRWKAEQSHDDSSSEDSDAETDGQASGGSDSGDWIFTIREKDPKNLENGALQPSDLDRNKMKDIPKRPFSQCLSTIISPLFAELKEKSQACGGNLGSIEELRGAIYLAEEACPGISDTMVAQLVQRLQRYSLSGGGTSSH

SMILES	residual activity [1] [%]	residual activity [2] [%]	residual activity [3] [%]	residual activity [4] [%]	residual activity [5] [%]	residual activity [6] [%]	residual activity [7] [%]	residual activity [8] [%]	residual activity [9] [%]	residual activity [10] [%]	residual activity [11] [%]	residual activity [12] [%]	residual activity [13] [%]	residual activity [14] [%]	residual activity [15] [%]	residual activity [16] [%]	residual activity [17] [%]	residual activity [18] [%]	residual activity [19] [%]	residual activity [20] [%]
N#CCCc1ccc2c(c1)-c1[nH]c3ccc([N+](=O)[O-])cc3c1CC(=O)N2	27	7	37	12	72	42	68	32	72	79	67									
C[C@@H](N)[C@H]1CC[C@H](C(=O)Nc2ccncc2)CC1	111	105	98	92	106	77	103	101	96	120	120	93	101	132	131	99	120	102	93	94
COc1cc2ncnc(Nc3ccc(Oc4ccccc4)cc3)c2cc1OC	96	80	111	124	52	16	71	73	105	106	97	53	38			100	92	96	106	98
CC(=O)c1ccc(N2CCOCC2)cc1O			70	71	105	96	105	81			77						84	104	103	95
COc1cc2ncnc(Nc3ccc(NC(=O)c4ccccc4)cc3)c2cc1OC		95	90		98	57		98	103			108	59	88	23	96	105	95	109	86
COc1ccc(CNc2nc(N(CCO)CCO)nc3c2ncn3C(C)C)cc1	107	104	65	60	99	100	86	73	64	71	90	90	60	122	85	53	90	85	83	85
O=C1Nc2ccccc2/C1=C1/Nc2ccccc2/C1=N\OCCC(O)CO (configuration not stated)	4	1	27	3	66	44	20	3	35	71		1	-1	45	37	41			38	6
Oc1ccc(-c2nc(-c3ccc(F)cc3)c(-c3ccncc3)[nH]2)cc1	108	90	93	77	117	94	92	77	66	85	104	110	96	117	37	85	127	99	112	100
